PubChem BioAssay
Calls of active or inactive are those of the source.

Key:
[1] = system: Human papillomavirus type 1a protein E7 (residues 44-93); assay: HPV1a E7 fragment binders on microarrays, primary screen, biochemical, small-molecule microarray, residues 44-93, 635 nm fluorescence (AID 1108); settings: small-molecule microarray binding, fluorescence 635 nm; higher = more signal;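 also: E7 fragment applied at 1 µg/mL in TBST for 1 h at 4 C; score combines spot fluorescence with its signal to noise ratio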
[2] = modulators of HCV replicon luciferase signal, primary screen, HCV replication inhibitor project, Huh7 cells, luciferase reporter (AID 1109); settings: 48 h, higher = more signal;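 also: huh7 hepatoma cells harbouring a luciferase neomycin HCV replicon reporter; luciferase luminescence as measure of HCV replicon replication; test concentration not given here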
[3] = target: Left-right determination factor 2 (Homo sapiens) (UniProt O00292); assay: LEFTY2 binders on small-molecule microarrays, primary screen, biochemical, small-molecule microarray, 635 nm fluorescence scan (AID 1110); settings: LEFTY2 binding, higher = more signal
Chain of Left-right determination factor 2 (Homo sapiens) (O00292 whole entry, looked up): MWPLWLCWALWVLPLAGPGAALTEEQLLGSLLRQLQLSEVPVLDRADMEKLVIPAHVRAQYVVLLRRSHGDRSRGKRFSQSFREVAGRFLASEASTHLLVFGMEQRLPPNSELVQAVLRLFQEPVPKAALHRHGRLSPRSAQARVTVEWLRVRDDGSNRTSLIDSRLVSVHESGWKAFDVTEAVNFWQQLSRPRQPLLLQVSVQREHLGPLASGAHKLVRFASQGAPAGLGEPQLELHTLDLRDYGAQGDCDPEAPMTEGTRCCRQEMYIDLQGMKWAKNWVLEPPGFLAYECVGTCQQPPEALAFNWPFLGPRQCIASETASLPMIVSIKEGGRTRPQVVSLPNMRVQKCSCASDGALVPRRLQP

[4] = target: Calmodulin-1 (Homo sapiens) (UniProt P0DP23); assay: CALM1 binders on microarrays, EGTA buffer, profiling panel, biochemical, small-molecule microarray, Cy5-labelled CALM1 (AID 1111); settings: Cy5-CALM1 binding fluorescence, higher = more signal;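 also: labelled calmodulin applied in Tris saline Tween buffer holding calcium plus EGTA and DTT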
[5] = target: Calmodulin-1 (Homo sapiens) (UniProt P0DP23); assay: calcium-bound CALM1 binders on microarrays, profiling panel, artefact control for SMM control-protein annotation, biochemical, small-molecule microarray, Cy5-labelled CALM1, plus calcium (AID 1112); settings: Cy5-CALM1 binding fluorescence, higher = more signal;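 also: score merges spot fluorescence with signal to noise from triplicate slides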
[6] = small-molecule microarray binders of probe aWnt5a, primary screen, biochemical, biotinylated probe, 635/667 nm fluorescence (AID 1113); settings: higher = more signal;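 also: score merges 667 nm fluorescence intensity with signal-to-noise per printed feature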
[7] = small-molecule microarray binders of probe aShh, primary screen, biochemical, biotinylated probe, 635/667 nm fluorescence (AID 1114); settings: higher = more signal;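 also: probe is biotin-labelled aShh protein from a stem cell growth factor screen; measures binding of labelled protein to compounds printed on the slide; score merges feature fluorescence at 667 nm with signal-to-noise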
[8] = small-molecule microarray binders of probe aNog, primary screen, biochemical, biotinylated probe, 635/667 nm fluorescence (AID 1115); settings: higher = more signal;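 also: probe is biotinylated aNog protein used at 0.15 µg/mL for 1 h at 4 C; z-score combines 667 nm fluorescence of each spot with its signal to noise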
[9] = target: Torsin-1A-interacting protein 1 (Homo sapiens) (UniProt Q5JTV8); assay: LAP1 binders from COS7 cell lysate, primary screen, small-molecule microarray, 635/667 nm fluorescence (AID 1116); settings: COS7-hLAP1 lysate binding, 635 nm fluorescence, higher = more signal
Chain of Torsin-1A-interacting protein 1 (Homo sapiens) (Q5JTV8 whole entry, looked up): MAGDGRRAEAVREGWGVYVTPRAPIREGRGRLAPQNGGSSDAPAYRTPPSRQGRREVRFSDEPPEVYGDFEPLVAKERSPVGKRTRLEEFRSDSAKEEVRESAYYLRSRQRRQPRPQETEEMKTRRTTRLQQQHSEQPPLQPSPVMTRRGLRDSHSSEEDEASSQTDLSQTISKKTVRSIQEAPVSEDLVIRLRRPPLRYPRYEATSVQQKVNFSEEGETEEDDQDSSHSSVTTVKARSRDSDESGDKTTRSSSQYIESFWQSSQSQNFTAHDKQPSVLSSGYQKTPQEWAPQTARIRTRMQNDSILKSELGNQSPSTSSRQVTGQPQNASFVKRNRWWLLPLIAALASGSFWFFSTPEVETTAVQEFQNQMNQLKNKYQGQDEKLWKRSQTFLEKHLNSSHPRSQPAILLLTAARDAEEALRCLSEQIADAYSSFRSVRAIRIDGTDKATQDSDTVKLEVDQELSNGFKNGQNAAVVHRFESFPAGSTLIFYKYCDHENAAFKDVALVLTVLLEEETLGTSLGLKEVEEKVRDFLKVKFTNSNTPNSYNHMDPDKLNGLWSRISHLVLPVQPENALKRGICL

[10] = target: Alpha-bungarotoxin (Bungarus multicinctus) (UniProt P60615); assay: alpha-bungarotoxin binders on microarray, profiling panel, artefact control for SMM control protein annotation, biochemical, small-molecule microarray, Alexa647 label, 635/667 nm fluorescence (AID 1117); settings: alpha-BTX-A647 binding fluorescence, higher = more signal
Chain of Alpha-bungarotoxin (Bungarus multicinctus) (P60615 whole entry, looked up): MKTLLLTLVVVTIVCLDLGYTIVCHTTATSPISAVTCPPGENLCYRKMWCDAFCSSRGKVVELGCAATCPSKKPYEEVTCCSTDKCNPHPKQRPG

Albumin (Bos taurus) = Albumin (Bos taurus) (UniProt P02769); assay: bovine serum albumin binders on microarray, profiling panel, artefact control for SMM control protein annotation, biochemical, small-molecule microarray, Alexa647 label, 635/667 nm fluorescence (AID 1118); settings: BSA-A647 binding, fluorescence 635 nm, higher = more signal;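 also: score merges 667 nm emission intensity and signal-to-noise per printed compound spot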
Chain of Albumin (Bos taurus) (P02769 whole entry, looked up): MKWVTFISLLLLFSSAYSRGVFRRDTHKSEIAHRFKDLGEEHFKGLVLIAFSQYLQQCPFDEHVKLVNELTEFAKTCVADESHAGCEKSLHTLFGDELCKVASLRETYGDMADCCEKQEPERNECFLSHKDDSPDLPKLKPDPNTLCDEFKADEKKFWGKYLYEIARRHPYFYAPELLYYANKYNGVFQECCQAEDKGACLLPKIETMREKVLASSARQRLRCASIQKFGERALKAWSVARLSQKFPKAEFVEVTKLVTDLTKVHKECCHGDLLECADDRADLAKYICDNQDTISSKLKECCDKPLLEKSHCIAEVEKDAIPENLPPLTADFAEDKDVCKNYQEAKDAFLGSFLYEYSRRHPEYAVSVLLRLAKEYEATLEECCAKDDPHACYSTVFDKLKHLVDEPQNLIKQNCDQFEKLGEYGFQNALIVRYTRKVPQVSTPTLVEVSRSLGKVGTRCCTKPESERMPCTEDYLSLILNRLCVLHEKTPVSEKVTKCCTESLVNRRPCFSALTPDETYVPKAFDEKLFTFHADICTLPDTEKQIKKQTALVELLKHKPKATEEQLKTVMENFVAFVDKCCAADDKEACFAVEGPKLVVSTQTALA

[11] = small-molecule microarray binders of probe aXIP, primary screen, biochemical, NeuroSMM set, 635/667 nm fluorescence (AID 1119); settings: higher = more signal, called active from +8 up or from −8 down;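 also: probe is the protein aXip251-270 applied at 1 µg/mL to compound-printed slides; binding of probe to printed compounds measured as 667 nm fluorescence plus signal to noise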
[12] = small-molecule binders of probe aNOTCH3, primary screen, biochemical, small-molecule microarray, 635/667 nm fluorescence (AID 1120); settings: higher = more signal;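 also: probe is a biotin-tagged antibody raised against NOTCH3 rather than NOTCH3 protein; score merges spot fluorescence near 667 nm with spot signal to noise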
[13] = small-molecule binders of probe aNOTCH2, primary screen, biochemical, small-molecule microarray, 635/667 nm fluorescence (AID 1121); settings: higher = more signal;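 also: score merges feature fluorescence read at 667 nm with its signal to noise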
[14] = target: Carbonic anhydrase 2 (Homo sapiens) (UniProt P00918); assay: CAII small-molecule binders, profiling panel, biochemical, small-molecule microarray, Alexa647-labelled CAII (AID 1122); settings: CAII-A647 binding fluorescence, higher = more signal
[15] = COS7 lysate on small-molecule microarray, probe aHis, 635 nm (AID 1123); settings: COS7 cell lysate, fluorescence, higher = more signal;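 also: z-score combines 667nm fluorescence intensity with signal-to-noise per printed compound spot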
[16] = compound binding in COS7 lysate, probe aLAP1, primary screen, cell lysate, small-molecule microarray (AID 1124); settings: probe aLAP1, fluorescence, higher = more signal;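 also: lysate comes from COS7 cells expressing LAP1 and is applied at 0.3 µg/mL; score merges spot fluorescence near 667 nm with signal-to-noise over triplicate slides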
Sam68 (KHDRBS1) = assay: Sam68 small-molecule binders, primary screen, biochemical, small-molecule microarray, 635 nm fluorescence (AID 1125); settings: small-molecule microarray binding, higher = more signal;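 also: score merges 667 nm channel intensity with signal to noise over triplicate slides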
[17] = system: Chordin-like protein 2 (CHRDL2); assay: CHRDL2 small-molecule binders, primary screen, biochemical, small-molecule microarray, 635 nm fluorescence (AID 1126); settings: small-molecule microarray binding, fluorescence 635 nm; higher = more signal;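 also: printed compound slides probed with Chrdl2 protein at 4 µg/mL for 1 h at 4 C; score merges 667 nm emission intensity with signal to noise over three replicate slides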
[18] = target: Concanavalin-A (Canavalia ensiformis) (UniProt P02866); assay: ConA small-molecule binders, primary screen, artefact control for SMM control protein annotation, biochemical, small-molecule microarray, Alexa647 label, 635 nm (AID 1127); settings: ConA-A647 binding fluorescence, higher = more signal;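 also: z combines 667 nm emission intensity with signal-to-noise across three replicate slides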
Chain of Concanavalin-A (Canavalia ensiformis) (P02866 whole entry, looked up): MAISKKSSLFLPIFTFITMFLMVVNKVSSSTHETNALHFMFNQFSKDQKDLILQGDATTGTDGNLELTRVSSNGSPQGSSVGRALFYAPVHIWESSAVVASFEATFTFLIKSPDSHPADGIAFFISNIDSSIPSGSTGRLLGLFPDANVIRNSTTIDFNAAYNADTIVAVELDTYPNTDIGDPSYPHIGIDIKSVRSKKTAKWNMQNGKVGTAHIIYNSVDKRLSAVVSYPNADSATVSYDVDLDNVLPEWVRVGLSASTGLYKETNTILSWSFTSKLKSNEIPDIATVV

| SMILES | composite z-score [1] | z-score [2] | composite z-score [3] | composite z-score [4] | composite z-score [5] | composite z-score [6] | composite z-score [7] | composite z-score [8] | composite z-score [9] | composite z-score [10] | composite z-score (Albumin (Bos taurus)) | composite Z-score [11] | composite z-score [12] | composite z-score [13] | composite z-score [14] | composite z-score [15] | composite z-score [16] | composite z-score (Sam68 (KHDRBS1)) | composite z-score [17] | composite z-score [18] |
| --- | --- | --- | --- | --- | --- | --- | --- | --- | --- | --- | --- | --- | --- | --- | --- | --- | --- | --- | --- | --- |
| C[N+](C)(C)CCCC[C@@H]1NC(=O)[C@H]2C[C@@H](C(=O)O)[C@@H](c3cccc(OCCO)c3)N2C1=O | 1.47 | -0.774 | 0.968 | 2.16 | 0.618 | 1.18 | 2.34 | 2.84 | 3.37 | 3.77 | 0.969 | 3.73 (inactive) | 1.14 | 0.402 | 0.758 | 3.12 | 1.07 | 1.31 | 1.17 | 1.22 |
| COc1ccc([Si](C)(C)[C@@H]2[C@@H](CCO)O[C@]3(C(=O)N(Cc4cccc(N5CCCCC5=O)c4)c4ccccc43)[C@H]2C)cc1 | 1.34 | -5.14 | 0.34 | 1.08 | 0.415 | -0.0165 | -0.0626 | 0 | 0.702 | 0.836 | 0.532 | 0.6 (inactive) | 0.134 | -0.123 | 0.361 | 1.06 | 0.0492 | 1.29 | 0.128 | 0.961 |
| O=C(NCC(O)CO)[C@]1(CCS(=O)(=O)c2ccccc2)N=C(c2ccc(OCCCO)cc2)O[C@@H]1c1ccccc1 (stereo not given in full) | 0.556 | -0.326 | -0.805 | 1.99 | 1.48 | -0.0846 | 0.0756 | 1.12 | 2.69 | 2.41 | 1.11 | -0.262 (inactive) | -0.095 | -0.0392 | 0.761 | 3.41 | 0.944 | 1.23 | -1.41 | 0.87 |
| CCCC[C@H]1OB(O)C[C@H]2C1=C(COc1ccccc1)C[C@H]1C(=O)N(Cc3ccccc3)C(=O)[C@H]12 | 1.38 | -1.72 | 0.377 | 0.324 | -0.774 | -0.176 | -0.0709 | -0.273 | -0.0868 | 1.04 | 0.117 | 0.142 (inactive) | 0.0203 | -0.108 | 0.602 | 0.383 | 0.154 | 0.868 | 0.0092 | 1.12 |
| CCCCCCC#C[Si](O[C@H](c1ccccc1)c1cn([C@H](C)c2ccccc2)nn1)(C(C)C)C(C)C | 0.444 | -1.57 | 0.434 | -0.193 | -0.455 | 0.0317 | -0.138 | -0.139 | -0.0802 | -0.0777 | 0.672 | 0.282 (inactive) | 0.155 | -0.0843 | -0.0858 | 0.19 | -0.164 | 0.729 | 0.267 | 0.809 |
| CC1CC/C=C\[C@H]2OC34C=CCN(c5ccc6ccccc6c5)C(=O)[C@H]3N(CCCCCO)C(=O)[C@@H]4C2C(=O)O1 (stereo not given in full) | -2.21 | 0.324 | -1.64 | -0.827 | -0.16 | -0.141 | -0.214 | -0.119 | -1.16 | -1.28 | -0.158 | 0.322 (inactive) | -0.372 | -0.0941 | -0.622 | -0.357 | -0.615 | -1.95 | -1.25 | -1.23 |
| NC(=O)NCC#Cc1ccc2c(c1)[C@]1(C(=O)N2)[C@H](c2ccccc2OCCO)N2[C@H](c3ccccc3)[C@H](c3ccccc3)OC(=O)[C@H]2[C@@H]1C(=O)N1CCCCCCC1 | 1.43 | -0.968 | 1.34 | 2.9 | 1.55 | 1.18 | 0.728 | 3.1 | 4.58 | 3.37 | 0.0389 | 4.09 (inactive) | 1.72 | 0.813 | 0.951 | 3.72 | 1.86 | 1.29 | 1.05 | 1.11 |
| CC(C)CNC(=O)[C@@]1(C)c2ccccc2C(=O)N(C(C)C)[C@H]1c1ccc(CO)cc1 | -1.4 | -1.13 | -0.243 | -0.489 | -0.577 | -0.191 | -0.375 | -0.524 | -0.181 | -0.018 | -1.44 | -0.0662 (inactive) | -0.146 | -0.132 | 0.903 | -0.445 | -0.121 | -1.06 | -1.02 | -2 |
| CC(C)C(=C=CC[C@H](O)c1ccccc1OCCO)CCO | 1.31 | -1.32 | -0.378 | -0.274 | 0.0647 | -0.0643 | 0.0639 | -0.0546 | 1.02 | 1.92 | -0.415 | -0.172 (inactive) | -0.0947 | -0.045 | 0.707 | 0.989 | 0.342 | 0.829 | -0.332 | -0.284 |
| O=C1OCCC=C[C@H]2OC34C=CCN(CCN5CCOCC5)C(=O)[C@H]3N(CCO)C(=O)[C@@H]4C12 (stereo not given in full) | -1.74 | 0.18 | 0.601 | -1.72 | -1.21 | -0.181 | -0.338 | -0.467 | 0.0029 | -1.01 | -0.188 | -0.7 (inactive) | 0.16 | -0.202 | 0.72 | -0.219 | -0.193 | -1.08 | 0.112 | -0.916 |
| CCOC(=O)C[C@H]1[C@H](OC(=O)c2ccc(C(=O)c3ccccc3)cc2)[C@@H](NC(=O)c2ccc3ccccc3n2)c2cc(OCCCO)ccc2N1C(=O)c1ccc2ccccc2n1 | 1.03 | -0.931 | 0.691 | 0.338 | -0.59 | 0.0761 | -0.0904 | -0.158 | 1.92 | 0.583 | 0.802 | 0.525 (inactive) | 0.16 | -0.101 | 0.245 | 0.847 | 0.808 | 0.616 | -0.0787 | 0.564 |
